The results in this text go back to PubChem BioAssay.

A short description of this experiment: modulators of brain endothelial barrier permeability, primary screen, cell-based, FITC-avidin fluorescence, HTS (AID 1963498). Note: test concentration not given here. Conditions: actives lie on both sides.

Activity calls are given as the source filed them. Cut-off read from the data, not from the text of the source: active = fold change permeability below about 0.7 or above about 1.3; inactive = in between.

As to `Cc1cc(CN2CCN(c3c(Br)cnc4nc(-c5ccc(N6CCN(C)CC6)cc5)[nH]c34)CC2)no1`, the fold change permeability was 1.4 (active).

Regarding `CCCCN(CCCC)CC(O)c1cc(Cl)cc2c1-c1ccc(Cl)cc1/C2=C/c1ccc(Cl)cc1` (stereo not given), the fold change permeability was 0.9 (inactive). In the case of `COc1ccccc1N1CCN(CCCNc2c(C)c(=O)n(C)c(=O)n2C)CC1` it was 1.5 (active). For `CC(C)c1cccc(C(C)C)c1N1C(=O)c2ccc(O)cc2C1=O`, the fold change permeability was 1.6 (active). Regarding `C=CC(N)CCC(=O)O` (stereo not given), the fold change permeability is 1.5 (active). In the case of `Nc1c(S(=O)(=O)O)cc(Nc2ccc(Nc3nc(Cl)nc(Nc4cccc(S(=O)(=O)O)c4)n3)c(S(=O)(=O)O)c2)c2c1C(=O)c1ccccc1C2=O` it was 0.7 (active); in that of `C#CCN(C)Cc1ccccc1`, 0.6 (active); in that of `O=P(O)(O)C(O)(Cn1ccnc1)P(=O)(O)O`, 0.8 (inactive).

As for `O=C1Nc2ccc(I)cc2/C1=C/c1cc(Br)c(O)c(Br)c1`, the fold change permeability is 0.7 (active). The figure for `N=c1nc(N2CCCCC2)cc(N)n1O` is 0.9 (inactive). The figure for `CO[C@H]1O[C@@H]2O[C@@]3(C)CC[C@H]4[C@H](C)CC[C@@H]([C@H]1C)[C@@]24OO3` is 0.8 (inactive).

With `O=C1N/C(=N/S(=O)(=O)c2cccc3ccccc23)S/C1=C\c1ccc(Br)cc1`, the fold change permeability was 1.3 (active). The figure for `c1ccc(-c2ccccn2)nc1` is 1 (inactive). The figure for `O=C(O)CCC(C(=O)O)N1C(=O)c2ccccc2C1=O` (stereo not given) is 1 (inactive). The figure for `NNCCc1ccccc1` is 1.1 (inactive); for `CS(=O)(=O)c1ccc(C2=C(c3ccccc3)C(=O)OC2)cc1` it is 0.8 (inactive); for `O=C(Nc1ccncc1)c1cc([N+](=O)[O-])ccc1Cl` it is 1 (inactive). For `Cn1c(CNc2ccc(C(=N)N)cc2)nc2cc(C(=O)N(CCC(=O)O)c3ccccn3)ccc21`, the fold change permeability was 1.1 (inactive). With `COc1cc(/C=C/C(=O)N2CCC=CC2=O)cc(OC)c1OC`, the fold change permeability is 1 (inactive). As for `O=C(Nc1ccc(Oc2ccc(Cl)cn2)c(Cl)c1)c1ccccn1`, the fold change permeability is 1.5 (active).

As for `Cc1cc2nc(NCCCO)n(CC(=O)c3cc(C(C)(C)C)c(O)c(C(C)(C)C)c3)c2cc1C`, the fold change permeability was 1.1 (inactive). On to `Cc1cc(NC(=O)Nc2ccc3c(ccn3C)c2)sn1`, for which the fold change permeability was 1.2 (inactive). In the case of `CCn1c(=O)[nH]c2cc(Cl)c(Cl)cc21` it was 0.7 (active). Regarding `NO`, the fold change permeability was 1.1 (inactive).

Consider `CC1(C)CCC(NC(=O)[C@@H](N)CCC(=O)O)CC1`, for which the fold change permeability is 0.9 (inactive). The figure for `O=C(O)COc1ccc(C(=O)c2cccs2)c(Cl)c1Cl` is 1.4 (active); for `CCCn1c(=O)c2[nH]c(-c3ccc(S(=O)(=O)O)cc3)nc2n(CCC)c1=O` it is 1.1 (inactive).

Consider `COc1cc2ncnc(Nc3cccc(Br)c3)c2cc1OC`, for which the fold change permeability was 1.1 (inactive). The figure for `O=Nc1c(-c2c(O)[nH]c3cc(Br)ccc23)[nH]c2ccccc12` is 1.2 (inactive). In the case of `CC(C)C[C@H]1C(=O)N2CCC[C@H]2[C@]2(O)O[C@](NC(=O)[C@@H]3C=C4c5cccc6[nH]c(Br)c(c56)C[C@H]4N(C)C3)(C(C)C)C(=O)N12` it was 1.1 (inactive); in that of `COc1ccccc1OCCNCC(O)COc1cccc2[nH]c3ccccc3c12` (stereo not given), 1.7 (active). The figure for `N=C(N)c1ccccc1` is 0.9 (inactive); for `NC(N)=NCCCCN=C(N)N` it is 1.2 (inactive). Consider `C[C@H](NC[C@H](O)CP(=O)(O)Cc1ccccc1)c1ccc(Cl)c(Cl)c1`, for which the fold change permeability was 1.1 (inactive).

As for `COc1ccc(C2CNC(=O)C2)cc1OC1CCCC1` (stereo not given), the fold change permeability was 1.1 (inactive).
